In the assay the test system is CAMK1D. The settings on record: concentration: 1 μM, replicates: in singlicate; n = 1.
Take `CN(c1ccc2c(c1)nc(NCc1ccccc1)n2C)c1ccnc(Nc2ccc(CS(C)(=O)=O)cc2)n1.Cl` [GW811603]: the “%Inh” value is recorded as 5%.

Turning to `COc1cccc(C2=C(Nc3cccc(O)c3)C(=O)NC2=O)c1` [SB-390771], the “%Inh” value is listed as 13%.

For `O=C(Nc1c(F)cccc1F)c1cc(C(=O)c2ccccc2F)c[nH]1` [GSK1326180], the “%Inh” value is on record as 13%.

Consider `CC(C)c1nc(-c2ccc(F)c(NS(=O)(=O)c3c(F)cccc3F)c2)c(-c2ccnc(Nc3ccc(N4CCOCC4)nc3)n2)s1` [GSK1804250], for which the “%Inh” value is on record as 26%.

Turning to `Cl.O=C(Nc1ccc(Oc2ccc3[nH]c(NC(=O)c4ccco4)nc3c2)cc1)Nc1cc(C(F)(F)F)ccc1F` [GW683134], the “%Inh” value was 0%.

In the case of `c1ccc(Oc2ccc(Nc3ccnc4cc(-c5ccc(CN6CCCCC6)o5)ccc34)cc2)nc1` [GW567143], the “%Inh” value is recorded as 19%.

`N#CC1(c2cccc(C(=O)Nc3cccc(Oc4ccc5nc(NC(=O)C6CC6)sc5n4)c3)c2)CC1`: the “%Inh” value is listed as 2%.

Turning to `CNc1nccc(-c2ccc3c(N)n[nH]c3c2)n1` [GSK2206003], the “%Inh” value is listed as 28%.

As to `COc1cccc(NC(=O)NCCNc2ccnc(Nc3ccc(F)cc3)n2)c1` [GSK1379879], the “%Inh” value is reported as 8%.

`Cc1cccc(Nc2nc(N[C@H]3CCCC[C@H]3N)ncc2C(N)=O)c1.Cl` [GSK986310]: the “%Inh” value was 61%.

Regarding `COC(=O)Nc1nc2cc(Oc3ccc(NC(=O)Nc4cccc(SC)c4)cc3)ccc2[nH]1.Cl` [GW697999], the “%Inh” value amounted to 7%.

As to `CN(c1ccc(NC(=O)N2CCN(CCCN3CCOCC3)CC2)cc1)c1ccnc(Nc2ccc(CS(C)(=O)=O)cc2)n1.Cl` [GW830899], the “%Inh” value came to 5%.

For `O=C(Nc1n[nH]c2nc(-c3ccccc3O)ccc12)C1CC1` [SB-711880], the “%Inh” value was 4%.

Turning to `CCn1c(-c2nonc2N)nc2c(-c3ccccc3)ncc(OCCCN)c21.O=C(O)C(F)(F)F.O=C(O)C(F)(F)F` [GSK260205], the “%Inh” value is 6%.

`Cc1ccc(NC(=O)c2ccnc(N3CCCCC3)c2)cc1-c1ccc(C(=O)NCC2CC2)cc1` [GW775610]: the “%Inh” value was 0%.

Consider `O=C(O)C(F)(F)F.O=c1[nH]ccc2nc(N[C@@H]3CCNC3)nc(Nc3ccc4c(c3)S(=O)(=O)CC4)c12` [GSK2181306], for which the “%Inh” value amounted to 98.6%.

Consider `Cc1ccccc1CC(=O)N1CCc2cc(-c3cn(C)c4ncnc(N)c34)ccc21` [GSK2603346], for which the “%Inh” value is 13%.

Turning to `Cc1ccc(O)cc1Nc1ccnc2cc(-c3ccc(CN4CCCCC4)o3)ccc12` [GW557777], the “%Inh” value was determined as 4%.

On to `COc1ccc(C2=C(Nc3cccc(O)c3)C(=O)NC2=O)cc1` [SB-390766], for which the “%Inh” value turned out to be 27%.

Regarding `Cc1ccc(O)cc1Nc1ccnc2ccc(C(C)(C)C)cc12` [GW856805], the “%Inh” value came to 28%.

Consider `O=C(Nc1n[nH]c2nc(-c3ccccc3)ccc12)C1CC1` [SB-708999], for which the “%Inh” value is recorded as 0%.

Regarding `NCCC(NC(=O)c1cc(Br)c(-c2ccnc3[nH]ccc23)s1)c1ccccc1.O=C(O)C(F)(F)F.O=C(O)C(F)(F)F` (stereo not drawn) [GSK1307810], the “%Inh” value was 34%.

Turning to `CCOc1nccc(-c2c(-c3ccc(F)cc3)ncn2C2CCNCC2)n1` [SB-249175], the “%Inh” value is 0%.

On to `CN1CCN(Cc2ccc(NC(=O)Nc3ccc(N(C)c4ccnc(Nc5ccc(CS(C)(=O)=O)cc5)n4)cc3)cc2)CC1.Cl` [GW827654], for which the “%Inh” value is 27%.

With `Cn1cc(-c2ccc3c(c2)CCN3C(=O)Cc2cc(F)cc(F)c2F)c2c(N)ncnc21` [GSK2634140], the “%Inh” value is on record as 28%.

In the case of `Cl.Cl.NCC(NC(=O)c1cc(-c2cccnc2)c(-c2ccnc3[nH]ccc23)s1)c1ccccc1` (stereo not drawn) [GSK1323434], the “%Inh” value is 18%.

As to `Cc1ccc(NC(=O)c2cccc(N3CCCCC3)c2)cc1-c1ccc(C(=O)NCC2CC2)cc1` [GSK1917008], the “%Inh” value is given as 11%.

As to `Cc1nn2c(=O)cc(N3CCO[C@H](C)C3)nc2n1Cc1cccc(Cl)c1Cl` [GSK2373693], the “%Inh” value is reported as 9%.

In the case of `Cl.N#CCc1ccc(Nc2nccc(Nc3ccc(Oc4ccccc4)cc3)n2)cc1` [GW639905], the “%Inh” value worked out at 0%.

Consider `Cn1cc(-c2cnc(N)c3c(-c4ccc5c(c4)CCN5C(=O)Cc4ccccc4)csc23)cn1` [GSK2593074], for which the “%Inh” value is 11%.

In the case of `CC(=O)Nc1cn2nc(Oc3cccc(NC(=O)c4cccc(C(F)(F)F)c4)c3)ccc2n1`, the “%Inh” value came out at 24%.

On to `O=C(Nc1n[nH]c2cc(-c3cccs3)ccc12)C1CC1` [SB-731284], for which the “%Inh” value is listed as 6%.

Consider `CN(c1ccc(NC(=O)Nc2cccc(Cl)c2)cc1)c1ccnc(N)n1.Cl` [GW830707], for which the “%Inh” value turned out to be 5%.
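Further: KINOMEscan kinase panel screen.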
